For nine molecules, growth results are on record in PubChem BioAssay (NCI).

Compounds without any hit were thinned out: in the full panel of roughly 83,000, 20% have a hit.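 Each cell line was grown in a 96-well plate and treated with one concentration of compound for 48 hours. Values below 10 were considered active.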 A number with no mark means an inactive call. The source made the active and inactive calls.

Common to all, as to test: NCI-60 one-dose screen, 48 h (100 = growth as untreated, 0 = no growth, -100 = all killed)
Assay [1] has as its system HT29 colon. The conditions noted are these: 10 µM unless noted.
Assay [2] concerns SNB-75 CNS. The conditions noted are these: 10 µM unless noted.
The subject of assay [3] is SNB-19 CNS. As to conditions: 10 µM unless noted.
The test system of assay [4] is U251 CNS. As to conditions: 10 µM unless noted.
The subject of assay [5] is PC-3 prostate. As to conditions: 10 µM unless noted.
The test system of assay [6] is UACC-62 melanoma. As to conditions: 10 µM unless noted.
Assay [7] relates to LOX IMVI melanoma. As to conditions: 10 µM unless noted.
The test system of assay [8] is SK-MEL-28 melanoma. As to conditions: 10 µM.
For assay [9], the system named is SK-MEL-2 melanoma. The conditions noted are these: 10 µM unless noted.
Assay [10] relates to SN12C renal. As to conditions: 10 µM unless noted.
For assay [11], the system named is UO-31 renal. As to conditions: 10 µM unless noted.
Assay [12] deals with TK-10 renal. The conditions noted are these: 10 µM unless noted.
Assay [13] relates to ACHN renal. The conditions noted are these: 10 µM unless noted.
Assay [14] concerns A498 renal. As to conditions: 10 µM unless noted.
In assay [15] the test system is CCRF-CEM leukemia. The conditions noted are these: 10 µM unless noted.
Assay [16] relates to MOLT-4 leukemia. The conditions noted are these: 10 µM unless noted.
For assay [17], the system named is SR leukemia. As to conditions: 10 µM unless noted.
Assay [18] concerns CAKI-1 renal. The conditions noted are these: 10 µM unless noted.
The test system of assay [19] is SK-MEL-5 melanoma. The conditions noted are these: 10 µM unless noted.
Assay [20] deals with EKVX NSCLC. As to conditions: 10 µM unless noted.

Turning to `CN1CCN(c2nc(Nc3ccc(O)cc3)nc3ccccc23)CC1`, the growth in assay [1] is 43.4%; in [2], 75.2%; in assay [3], 55.9%; in assay [4], 33.9%; in assay [5], 60%; in assay [6], 49.2%. Also, the growth in [7] was 20.1%; in assay [8], 66.2%; in [9], 76.8%; in assay [10], 63.8%; in assay [11], 57.3%; in [12], 71.9%. The growth in [13] is 49.5%; in assay [14], 85.2%; in [15], 93.4%; in assay [16], 98.4%; in assay [17], 87%.
As to `COc1ccc(Cn2c(Br)c3c(c2-c2cc(OC)c(OC)c(OC)c2)CCc2sc(NC(=O)c4ccc(OC)cc4)nc2-3)cc1`, the growth was 101% in assay [1]; 82.4% in assay [2]; 98.5% in assay [3]; 98.6% in [4]; 84.2% in [5]; 94.9% in assay [6]. The growth is 92.5% in assay [7]; 105% in assay [8]; 96.7% in assay [9]; 85% in assay [10]; 47.4% in assay [11]; 110% in assay [12]. The growth was 97.5% in [13]; 78% in assay [18]; 86.7% in [14]; 79% in [15]; 75.7% in assay [16]; 76.2% in assay [17].
`Cc1cc(OC(=O)c2ccc([N+](=O)[O-])cc2)nc2[nH]c(=O)sc12`: the growth in assay [1] was 105%; in [2], 90.6%; in [3], 98.6%; in assay [4], 97.1%; in [19], 100%; in assay [6] it was 102%. For the same molecule, the growth is 98.8% in [7]; 109% in assay [8]; 104% in [9]; 92.1% in assay [20]; 101% in [10]; 82.1% in assay [11]. In addition, the growth is 103% in assay [12]; 103% in assay [13]; 91.5% in [18]; 104% in assay [14]; 106% in [15]; 101% in assay [16]. Also, the growth in [17] was 108%.
For the molecule `O=c1c2cc(F)ccc2sc2c(NCCN3CCCC3)nc3ccccc3c12`, the growth in assay [1] was 13.9%; in assay [2] it was 77.6%; in assay [3], 69.2%; in [4], 35.7%; in assay [5] it was 61%; in assay [6], 38.2%. Further, the growth was 28.4% in assay [7]; 71.6% in [8]; 91% in assay [9]; 66.2% in assay [20]; 70.4% in [10]; 45.3% in [11]. Moreover, the growth in [12] was 64.8%; in assay [13], 35.6%; in assay [14] it was 26%; in assay [15], 33.5%; in [17], 16.7%.
For the molecule `CCOC(=O)c1ccc(N=Cc2sc(=O)[nH]c2O)cc1`, the growth in assay [1] was 104%; in [2], 84.9%; in assay [3] it was 91.9%; in assay [4], 97.3%; in [19], 99.8%; in assay [6], 91.2%. Besides, the growth in assay [7] was 93.6%; in [8], 105%; in assay [9] it was 94.5%; in assay [20], 93.4%; in assay [10], 95.3%; in assay [11], 83.1%. The growth is 98.4% in assay [12]; 90.3% in assay [13]; 88.1% in assay [18]; 110% in assay [14]; 99.9% in assay [16]; 117% in assay [17].
With `COc1ccc(-c2cn[nH]c2-c2cc(OC)c(OC)c(OC)c2)cc1OCc1ccccc1`, the growth in assay [1] is 84.9%; in assay [2], 5.94% (active); in [3], 41.1%; in assay [4], 12%; in assay [5], 22.4%; in assay [6] it was 21.8%. The growth is 21.5% in [7]; 48.5% in assay [8]; 2.98% (active) in [9]; 33.5% in [20]; 62.3% in assay [10]; 25.6% in assay [11]. The growth in assay [12] is 50.9%; in assay [13], 34.1%; in [18], 28.9%; in assay [14], -18.9% (active); in [16], 64.5%; in [17] it was 27.5%.
On to `O=C(NC1CCN(Cc2ccccc2)CC1)c1cc2nc(-c3ccc(Cl)s3)cc(C(F)(F)F)n2n1`, for which the growth in assay [1] is -84.3% (active); in assay [2], 35.6%; in assay [3], 101%; in assay [4], -86.9% (active); in assay [5], 72.2%; in [6] it was 97.3%. Also, the growth in [7] was 45.2%; in assay [8], -97.4% (active); in [10], 91.3%; in assay [11] it was 96.1%; in assay [12], 84.9%; in [13], 96.4%. The growth in [18] is 102%; in assay [14] it was 98.6%; in [15], -21.7% (active); in assay [16], -34.3% (active); in assay [17], -8.99% (active).
Take `Nc1nonc1-n1nncc1-c1cccnc1`: the growth in [1] is 107%; in assay [2] it was 81.2%; in [3], 129%; in assay [4], 101%; in assay [5], 105%; in [6] it was 112%. For the same molecule, the growth was 98.3% in assay [7]; 105% in assay [8]; 111% in assay [9]; 117% in assay [10]; 92.9% in [11]; 107% in assay [12]. Moreover, the growth was 105% in assay [13]; 95.1% in assay [18]; 81.9% in [14]; 106% in assay [15]; 91.4% in assay [16]; 103% in assay [17].
Consider `COc1ccc(C2=NN(/C=C3\SC(=O)NC3=Nc3ccc(F)cc3)C(c3ccc(F)cc3)C2)cc1` (stereo unspecified), for which the growth in [1] is 98.8%; in [2], 96.5%; in assay [3], 95.1%; in [4], 94.1%; in assay [19], 92%; in [6] it was 95.4%. In addition, the growth was 97.6% in assay [7]; 103% in [8]; 102% in assay [9]; 82.2% in assay [20]; 98.3% in assay [10]; 73.4% in assay [11]. Further, the growth in assay [12] is 87.9%; in assay [13], 93.7%; in assay [18], 89.1%; in assay [14], 93.8%; in assay [15], 102%; in assay [16], 98.4%. Further, the growth in [17] is 106%.
